Laboratory results published in PubChem BioAssay (NCI).
The panel holds about 83,000 compounds, 20% with a hit somewhere; the sample as a whole holds those more often.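 Each cell line was grown in a 96-well plate and treated with one concentration of compound for 48 hours. Values below 10 were considered active.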 A number with no mark means an inactive call. Activity calls are given as the source filed them.

Assays:
Test in all cases: NCI-60 one-dose screen, 48 h (100 = growth as untreated, 0 = no growth, -100 = all killed)
Conditions in all cases: 10 µM
T-47D breast = tested on: T-47D breast
BT-549 breast = tested on: BT-549 breast
MDA-MB-435 melanoma = tested on: MDA-MB-435 melanoma
SW-620 colon = tested on: SW-620 colon
MCF7 breast = tested on: MCF7 breast
HCT-116 colon = tested on: HCT-116 colon
HCC-2998 colon = tested on: HCC-2998 colon
KM12 colon = tested on: KM12 colon
MDA-MB-468 breast = tested on: MDA-MB-468 breast

Row | SMILES | growth (T-47D breast) | growth (BT-549 breast) | growth (MDA-MB-435 melanoma) | growth (SW-620 colon) | growth (MCF7 breast) | growth (HCT-116 colon) | growth (HCC-2998 colon) | growth (KM12 colon) | growth (MDA-MB-468 breast)
1 | C#CCNC(=O)CCC(=O)OC[C@]12CC[C@@H](C(=C)C)[C@@H]1C1CC[C@@H]3[C@@]4(C)CCCNC(C)(C)[C@@H]4CC[C@@]3(C)[C@]1(C)CC2 (some centres not stated) | 10.9% | 11% | -32.2% (active) | -92.3% (active) | -65.7% (active) | -60.3% (active) | -99.1% (active) | 6.5% (active) | -94.9% (active)
2 | CN1CCN(c2ccc(Nc3nc(NCCNC(=O)c4ccc(C(F)(F)F)cc4)c4sccc4n3)cc2)CC1 | -6.48% (active) | -13.9% (active) | -95.2% (active) | 4.68% (active) | -44.4% (active) | 15.2% | -22.5% (active) | 31.4% | 5.65% (active)
3 | CC(C)C1=C[C@@]23CC[C@@H]4[C@](C)(CCC[C@]4(C)C(=O)NCc4ccccc4)[C@H]2C[C@@H]1[C@H]1C(=O)CCC(=O)[C@H]13 | 51.8% | 68.7% | 86% | 85.4% | 42.7% | 60.4% | 90% | 84.6% | 70.1%
4 | COc1ccc(/C(C)=N/N=C2C(=O)N(C)c3ccc(Br)cc32)cc1S(N)(=O)=O | 52.6% | 29.2% | 95.9% | 85.7% | 57.8% | 74.4% | 98.3% | 97.8% | 70.2%
5 | COC1=C[C@]23CCC(=O)N2CCc2cc4c(cc2[C@@H]3[C@@H]1OC(=O)CCCC(C)C)OCO4 | 68.3% | 85.4% | 74.1% | 63% | 1.77% (active) | 19.2% | 21.8% | 48.7% | 6.02% (active)
6 | COc1ccc(C(=O)/C=C/c2cc(C(F)(F)F)cc(C(F)(F)F)c2)cc1S(N)(=O)=O | -59.8% (active) | -65.8% (active) | -69.2% (active) | -58% (active) | -72.5% (active) | -59.1% (active) | -98.3% (active) | -75.4% (active) | -95.2% (active)
7 | O=C1NC(=NC23CC4CC(CC(C4)C2)C3)N/C1=C\c1ccc2ncccc2n1 | -9.66% (active) | -81.3% (active) | -11.4% (active) | 2.73% (active) | -19.4% (active) | 17.9% | 3.26% (active) | -0.698% (active) | -63% (active)
8 | Cc1ccc(C(=O)NNC(=O)CSc2nc3ccccc3c(=O)[nH]2)cc1 | 95.8% | 94.2% | 101% | 103% | 92.3% | 107% | 105% | 107% | 84.6%
9 | CCCCCc1ccc(S(=O)(=O)N(C(C)=O)c2cc(-c3csc(N(C)C(C)=O)n3)ccc2N2CCN(C)CC2)cc1 | 30.4% | 73.9% | -97.4% (active) | -77.9% (active) | -73.1% (active) | -87.8% (active) | -67.8% (active) | 15.7% | 20.9%
10 | O=C(O)CCCCCCCCCCN1C(=O)/C(=C/c2cnc(-c3ccc(Cl)cc3)s2)SC1=S | 47.2% | -17.1% (active) | 49% | 27.6% | 27.1% | 4.89% (active) | 82.4% | 14% | 52.3%
11 | CCCCCCCCCCCCCCCCCCCC(=O)NCCc1c[nH]c2ccc(OC(=O)CCCC(=O)OCCOOCCOOCCOOCCOOCCOOCCOOCCOOCCOOCCOOCCOOCCOOCCOC)cc12 | 22.4% | -20.2% (active) | 82.7% | 83% | 24.3% | 32.7% | 87.8% | 35.7% | 85.6%
12 | O=C(Nc1ccncc1)c1ccc(-n2c(=O)[nH]c3ccccc3c2=O)cc1 | 81.7% | 92.6% | 103% | 101% | 92.3% | 99.1% | 107% | 110% | 69.6%
13 | Cc1noc2c(Cc3ccccc3)nn(CC(=O)N/N=C/c3ccc(F)cc3)c(=O)c12 | 12.6% | 64.1% | 71.1% | 79.9% | 61.7% | 35% | 67.1% | 86.2% | 85.4%
14 | CCCn1c(O)c(N=Nc2nc(-c3cc4ccccc4oc3=O)cs2)c2cc(Br)ccc21 | 98.8% | 113% | 105% | 106% | 90.4% | 101% | 99.1% | 106% | 94.8%
15 | Nc1nnc(-c2c[nH]c3ncccc23)c(-c2c[nH]c3ccc(Br)cc23)n1 | 22.4% | 38.6% | 47.2% | 54.9% | 22.5% | 21.9% | 74.5% | 39.3% | 50.4%
16 | O=C(CSc1nnc(-c2ccc3nc(-c4ccc(Cl)cc4)[nH]c3c2)o1)Nc1ccc(Cl)cc1 | 28% | -65.1% (active) | -65.8% (active) | -69.9% (active) | -72.7% (active) | -48.9% (active) | 18.5% | -12.8% (active) | -48.4% (active)
17 | Cc1noc2c(Cc3ccccc3)nn(CC(=O)N/N=C/c3ccc(Cl)cc3)c(=O)c12 | 9.05% (active) | 89.4% | 75.8% | 51.7% | 51.9% | 26.4% | 79.7% | 72.6% | 81%
18 | CCN1CCN(c2ccc(NC(=O)Nc3ccc4c(c3F)CCN4c3ccnc(C(=O)NC)c3)cc2C(F)(F)F)CC1 | 105% | -39.7% (active) | -92.7% (active) | -76.9% (active) | -77.9% (active) | -96.5% (active) | 120% | -83.3% (active) | 98.9%
19 | CCOc1ccc2ncc(C#Cc3cncc(C(=O)Nc4ccc(CN5CCN(C)CC5)c(C(F)(F)F)c4)c3)n2n1 | 71.9% | -60.9% (active) | -74.2% (active) | -62.1% (active) | -63.7% (active) | -48% (active) | -89.3% (active) | -91.1% (active) | -76.1% (active)
20 | O=C1N/C(=N\c2nccs2)S/C1=C\c1cccs1 | 22.5% | 44.2% | 41.9% | 30% | 15.4% | 15.5% | 40.8% | 28.1% | 10.4%
21 | O=C(CNc1nc(-c2ccccc2)cs1)Nc1ccc(Br)cc1 | -51.4% (active) | -61.2% (active) | -1.09% (active) | -64.6% (active) | -82.2% (active) | -44.9% (active) | -98.1% (active) | -68.3% (active) | -84.1% (active)
22 | O=C1CCC(N2Cc3cc(CC(=O)Nc4ccc(N5CCCCC5)cc4)ccc3C2=O)C(=O)N1 (configuration not stated) | 14.1% | -9.03% (active) | 70.5% | 24% | 59.7% | 102% | 34.7% | 41.1% | -16.4% (active)
23 | C#Cc1ccc(S(=O)(=O)Nc2cccc(-c3csc(NC(C)=O)n3)c2)cc1 | 42.8% | 55.7% | 51.5% | 95.2% | 64.5% | 77.9% | 91.3% | 69.4% | 37.9%
24 | O=C(Nc1ccc(F)c(Cl)c1)c1cc(-c2ccc(F)cc2F)ccc1O | -6.69% (active) | -37.6% (active) | 0.745% (active) | 6.07% (active) | -16.1% (active) | 9.19% (active) | 4.97% (active) | -16% (active) | -44.4% (active)
25 | C/C(=C\CSc1ccccc1C(=O)O)CCCC(C)CCCC(C)CCCC(C)C (configuration not stated) | 37.3% | 80.6% | 71.8% | 55.1% | 50.4% | 34.4% | 18.3% | 46.4% | 60.3%
26 | O=C(NCCCCCCCCCC[P+](c1ccccc1)(c1ccccc1)c1ccccc1)c1ccc(-n2nc(-c3ccccc3O)nc2-c2ccccc2O)cc1 | -51.9% (active) | -87.4% (active) | -81.3% (active) | -60.9% (active) | -87% (active) | -79.4% (active) | -99.5% (active) | -27.1% (active) | -87.7% (active)
27 | O=S(=O)(Nc1ncccn1)c1ccc(-n2c(-c3ccc(Br)cc3)nc(-c3ccccc3)c2-c2ccccc2)cc1 | 2.77% (active) | 8.3% (active) | 42.7% | 48.5% | 28.6% | 34.5% | 39.7% | 27.7% | 24.3%
28 | COC(=O)C[C@](O)(CCCC(C)(C)O)C(=O)O[C@H]1C(OC)=C[C@@]23CCC(=O)N2CCc2cc4c(cc2[C@@H]13)OCO4 | 89.8% | 118% | 104% | 91.9% | 87.3% | 89.7% | 88% | 98.3% | 81.1%
